# Screening results deposited in PubChem BioAssay by several laboratories.
# The list is not random: actives were taken first. Their share in the collection is about 1.3%.
# COUP-TFII inh: NR2F2 (human) inhibition, primary screen; P24468; HEK293T NGFI-A luciferase reporter, luminescence; inhibition, % at 8.6 µM; actives 0.7% (n = 370,000);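 active = inhibition above a per-plate cutoff, mean inhibition of test wells between control levels plus 3 SD, cut at about 38% in these data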;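 also: cells cotransfected with COUP-TFII expression vector driving the NGFI-A reporter; 0% = median of COUP-TF2 test wells and 100% = reporter-only cells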
# Gli-Sufu antag: antagonists of Gli-Sufu signaling; inhibition, % at 5 µM; actives 0.74% (n = 340,000); Sufu-KO-LIGHT fibroblasts, Gli luciferase reporter luminescence; AID 588413;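 active = inhibition above about 55%, limit read from the data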;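 also: 0% = DMSO-treated cells and 100% = wells with medium but no cells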
# NCOA2 inhibitor: human SRC2 (NCOA2) inhibition; HEK293 GAL4-SRC2 luciferase reporter, luminescence; inhibition, % at 9 µM; actives 0.17% (n = 370,000);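 active = inhibition above the mean inhibition of all tested compounds plus 3 SD, set per campaign, cut at about 52% in these data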;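 also: 0% = DMSO treated cells and 100% = cells given Gossypol at 36 µM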
# SRC1 inh: inhibitors of human steroid receptor coactivator 1 (SRC1); Q15788; HEK293 GAL4-SRC1 luciferase reporter, luminescence; inhibition, % at 3.6 µM; actives 0.12% (n = 360,000); AID 588354;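 active = inhibition above the campaign mean plus 3 SD, with each screening campaign given its own cutoff, cut at about 60% in these data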;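 also: 0% = DMSO treated cells and 100% = gossypol at 36 µM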
# SRC3 inh: human NCOA3 inhibition; Q9Y6Q9; HEK293 GAL4-SRC3 luciferase reporter, luminescence; inhibition, % at 3.6 µM; actives 0.17% (n = 360,000);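 active = inhibition above a per-campaign cutoff, the mean of all compounds plus 3 SD, cut at about 60% in these data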;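 also: 0% = DMSO-treated cells and 100% = gossypol-treated cells at 36 µM; higher means less SRC3-driven luciferase light from the GAL4 reporter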
# NR5A2 inv ag: NR5A2 inverse agonism in reporter assay; O00482; HEK293T StAR-luciferase reporter, LRH-1 transfected, 24 h; inhibition, % at 3.6 µM; actives 0.13% (n = 360,000); AID 602396;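 active = inhibition above the mean inhibition of all tested compounds plus 3 SD, cut at about 73% in these data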;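 also: 0% = DMSO wells and 100% = reporter-only cells lacking LRH-1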
# Gal4-VP16 ctr: inhibits VP16 reporter, flagging COUP-TFII antagonist hits; shares compounds with COUP-TFII inh; inhibition, % at 8.5 µM; HEK293 Gal4-VP16 luciferase reporter, luminescence; actives 25% (n = 2,500); AID 687007; in the data active = inhibition above about 13%
# NR2F2 inh conf: confirmation of human COUP-TFII (NR2F2) inhibitors; shares compounds with COUP-TFII inh; inhibition, % at 8.5 µM; actives 45% (n = 2,500); AID 687008; HEK293 NGFI-A luciferase reporter, luminescence;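 active = mean inhibition over three repeats above a set limit taken from the earlier primary screen, cut at about 38% in these data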;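 also: 100% = cells given the luciferase reporter alone without the COUP-TF2 vector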
# An asterisk follows results filed as active; i = inactive; . = not tested or not shown; ! = not active in a repeat.
SMILES,COUP-TFII inh,Gli-Sufu antag,NCOA2 inhibitor,SRC1 inh,SRC3 inh,NR5A2 inv ag,Gal4-VP16 ctr,NR2F2 inh conf
COC(=O)c1ccc(NC(=O)c2nc(S(=O)(=O)Cc3cccc(C)c3)ncc2Cl)cc1,39.6*,2.0,59.6*,-80.7,-58.5,11.4,45.8*,14.9
S=C(NCC1CCCO1)N1CCN(c2nc(-c3ccc(Cl)cc3)cs2)CC1 (stereo unspecified),59.4*,30.6,26.8,0.1,22.0,4.3,-1.3,28.2
Cc1cccc(C)c1NC(=O)CN(C)C(=O)c1cccc(S(=O)(=O)N2CCN(c3ccccc3)CC2)c1,22.8,13.2,-5.6,-8.7,15.9,4.1,.,.
c1ccc(OC2CCN(c3ncnc4sccc34)CC2)cc1,64.3*,.,.,.,.,.,-8.2,49.1*
CC(C)(C)CCNc1nc(-c2ccccn2)nnc1-c1ccccc1,51.6*,.,.,.,.,.,4.2,13.5
COc1ccc(OC)c(NC(=O)CN(c2ccc(C)cc2)S(=O)(=O)c2c(C)n[nH]c2C)c1,-13.1,-5.8,-10.6,18.1,5.4,1.5,.,.
CCOC(=O)N1CCN(C(=O)c2ccc3c(=O)n(-c4ccccc4F)c(=S)[nH]c3c2)CC1,-10.9,32.9,2.7,-5.6,19.7,12.8,.,.
CN(CC(=O)Nc1ccccc1Cl)C(=O)c1cccc(S(=O)(=O)N2CCN(Cc3ccccc3)CC2)c1,48.0*,47.4,9.7,4.0,23.9,21.2,1.0,34.7
O=C(NCc1ccccc1)[C@@H]1CCCN1C(=O)[C@H]1CCCN1C(=O)c1c(F)cccc1F,-18.5,.,18.1,.,.,.,.,.
CC(C)Oc1ccc(/C=C(\C#N)C(=O)NC2CC2)cc1,82.4*,-3.3,-80.8,-37.5,-48.4,-20.6,-94.8,-37.5
O=C(Nc1ccc(C(=O)O)cc1)Nc1ccc([N+](=O)[O-])cc1,0.1,13.2,6.1,-1.5,-60.6,-18.2,.,.
O=C(C1CC1)N1CCN(c2ccnc3cc(Cl)ccc23)CC1,22.5,32.2,-0.8,-2.5,-4.6,0.9,.,.
COc1ccccc1CNc1nc(Nc2cccc(-c3cnco3)c2)c2sccc2n1,47.7*,.,-5.2,10.1,-8.8,5.7,0.8,21.4
Nn1c(SCc2ccc(Br)cc2)nnc1-c1n[nH]c2c1CCC2,-0.5,.,-9.3,.,.,.,.,.
O=[N+]([O-])c1ccc(Cl)c(C2Nc3cccc4cccc(c34)N2)c1,41.3*,10.6,32.0,-26.2,17.2,15.4,1.2,0.2
Cc1cc(C(=O)CSc2nnc(-c3cccc(F)c3)n2N)c(C)n1Cc1ccc2c(c1)OCO2,43.7*,15.0,8.3,7.2,22.5,40.9,-3.2,27.8
O=C1/C(=C\c2ccc(Cl)c(Cl)c2)CN(C(=O)CCN2CCOCC2)C/C1=C/c1ccc(Cl)c(Cl)c1,85.1*,10.3,30.2,i,-241.1,60.7,91.9*,106.3*
CC(C)Oc1cccc(-c2n[nH]c(=S)n2N=Cc2ccc(OCc3ccccc3)cc2)c1,-9.1,.,-31.1,.,.,.,.,.
Cn1c(=O)c2[nH]c(CCCCCCCc3nc4ccccc4[nH]3)nc2n(C)c1=O,54.6*,19.4,14.7,0.6,15.7,3.7,1.4,27.1
CN(CC(=O)Nc1ccccc1Cl)C(=O)c1cccc(S(=O)(=O)N2CCN(c3ccccc3)CC2)c1,43.1*,45.8,-4.5,2.0,10.2,10.4,5.8,19.3
CSc1nc(N2CCN(c3ccccc3)CC2)cc(N2CCN(c3ccccc3)CC2)n1,-4.7,-8.1,-7.8,-0.9,-9.4,0.8,.,.
CC1(NC(=O)c2ccc(C#Cc3cccc(F)c3)cn2)COC1,-5.5,.,-8.2,.,.,.,.,.
O=C(Nc1ccc(Cl)cc1)c1ccc(CN2CCc3ccccc3C2)cc1,41.4*,-4.6,-15.7,-21.2,-23.0,9.6,-108.8,11.8
CCCCCCCCCCCCCCCC[n+]1ccccc1,50.8*!,83.5*,8.9,8.9,35.7,47.5,1.4,26.2
O=C(Nc1ncccc1O)c1cccc(S(=O)(=O)N2CCN(c3ccc(F)cc3)CC2)c1,1.3,1.2,-3.9,-19.4,16.6,-17.5,.,.
SMILES,COUP-TFII inh,Gli-Sufu antag,NCOA2 inhibitor,SRC1 inh,SRC3 inh,NR5A2 inv ag,Gal4-VP16 ctr,NR2F2 inh conf
CN1CCC(=C2c3ccccc3CCc3sccc32)CC1,.,34.8,.,9.0,19.6,-5.5,.,.
CCOc1ccc(NC(=O)CCn2ccnc2)cc1,10.5,2.7,-21.2,-54.4,-2.5,5.5,.,.
O=C(c1ccc2c(=O)n(-c3ccccc3)c(=S)[nH]c2c1)N1CCN(c2ccccc2)CC1,7.6,0.4,-1.1,4.9,-10.5,-3.3,.,.
O=C1CC(c2ccc3c(c2)OCCO3)Oc2ccc([N+](=O)[O-])cc21 (stereo unspecified),42.1*,28.5,-1.0,56.7,53.0,42.9,20.0*,67.3*
CCN(CC)CCC(=O)N1C/C(=C/c2ccccc2)C(=O)/C(=C\c2ccccc2)C1,74.5*,-2.7,36.9,-85.4,-8.2,69.9,66.7*,65.2*
COc1ccc(CCNC(=O)c2ccc(Cl)c(S(=O)(=O)N3CCCC3)c2)cc1,40.8*,6.8,-29.0,0.5,12.8,10.2,-3.8,19.7
CC1(C)CC(=O)c2c(Cc3ccccc3)noc2C1,21.2,-10.7,-25.8,-36.0,6.2,-1.6,.,.
O=C(Nc1ccc(Cl)c(S(=O)(=O)N2CCOCC2)c1)c1ccc(Cl)nc1,44.1*,9.7,-2.4,17.6,-0.3,12.7,3.3,16.0
O=C1/C(=C\c2ccccc2)CCC/C1=C/c1ccccc1,2.1,0.5,-30.8,4.4,1.5,0.9,.,.
O=C(Nc1nc(-c2ccc(F)cc2)cs1)C1CCN(C(=O)c2ccc(F)cc2)CC1,57.6*,41.3,30.3,3.1,2.0,0.7,3.9,46.0*
O=C(CSc1nn(-c2ccccc2)c(=S)s1)Nn1cnnc1,-2.8,0.1,-9.8,-0.2,14.7,1.0,.,.
O=C(Nc1nc2cc3c(cc2s1)OCCO3)c1cccs1,42.4*,-100.8,24.3,-47.5,-54.4,-108.3,-119.9,-107.0
Cc1ccc(NC(=O)CSc2nn(-c3ccccc3)c(=S)s2)cc1S(=O)(=O)N(C)C,68.1*,8.1,26.6,-0.2,18.2,28.7,2.3,63.1*
C=CC[C@]1(O)C(=O)N(c2ccccc2)c2ccccc21,-1.9,.,12.7,.,.,.,.,.
Fc1ccc2nc(-c3ccc(CN4CCC5(CC4)CNc4ccccc45)cc3)c(-c3ccccc3)nc2c1,0.4,.,-10.3,.,.,.,.,.
Cc1ccc(-n2c(C)cc(C(=O)COc3cccnc3[N+](=O)[O-])c2C)cc1,18.8,34.9,35.0,20.4,35.1,35.1,.,.
O=C(Nc1ccc(N2CCOCC2)nc1)c1ccc(C(F)(F)F)cc1,48.7*,1.5,23.5,7.6,18.6,1.2,9.8,34.7
COc1ccc(CN2CCN(C(=O)c3ccc(S(=O)(=O)NCc4ccco4)cc3)CC2)cc1,45.2*,-1.6,11.2,15.7,7.3,39.7,4.8,30.6
